A short description of experiment [1]: NCI Yeast Anticancer Drug Screen. Data for the rad50 strain (AID 155).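 Note: 0% = growth of vehicle-only cultures of the same strain.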 Particulars: S. cerevisiae rad50 strain growth inhibition; at 50.0 µM; hits give high values. The gist of the method:
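Vehicle-treated cultures provide the reference for the growth inhibition reported for compound-exposed, repair-deficient yeast.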

The nature of experiment [2]: NCI Yeast Anticancer Drug Screen. Data for the mec2-1 strain (AID 157). Particulars: S. cerevisiae mec2-1 strain, at 50.0 µM, hits give high values. The method, boiled down:
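mec2-1 yeast strain, carrying an alteration in DNA damage repair or cell cycle control, was exposed to compounds; growth inhibition was measured relative to vehicle-treated controls.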

A short description of experiment [3]: NCI Yeast Anticancer Drug Screen. Data for the sgs1 mgt1 strain (AID 161).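 Note: 0% = growth of cultures given vehicle only.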 Particulars: S. cerevisiae sgs1 mgt1 strain, at 50.0 µM, hits give high values. The gist of the method:
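Compounds are added to genetically altered yeast, and growth is compared with cultures given vehicle alone to give percent inhibition.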

The nature of experiment [4]: NCI Yeast Anticancer Drug Screen. Data for the cln2 rad14 strain (AID 165).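 Note: 0% = growth equal to vehicle treated cultures.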 As to conditions: S. cerevisiae cln2 rad14 strain, at 50.0 µM, hits give high values. The gist of the method:
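Yeast carrying cln2 and rad14 alterations (cell cycle control and DNA damage repair) were exposed to compounds. Growth inhibition was measured against vehicle-treated controls.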

Experiment [5] in a line: NCI Yeast Anticancer Drug Screen. Data for the bub3 strain (AID 167). As to conditions: S. cerevisiae bub3 mutant strain, at 50.0 µM, hits give high values. The gist of the method:
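Mutant yeast screening strain plus compound; vehicle-treated cultures serve as the 0% inhibition reference.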

Experiment [6] can be described thus: NCI Yeast Anticancer Drug Screen. Data for the mlh1 rad18 strain (AID 175). Particulars: S. cerevisiae mlh1 rad18 strain growth inhibition; at 50.0 µM; hits give high values. The method, boiled down:
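Growth inhibition of the yeast strain was measured after compound exposure and expressed relative to vehicle-treated controls. The strain carries defined defects in DNA damage repair.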

Molecules are shown by their SMILES. This is part of a sample that, as a whole, favours compounds with a hit. Of some 79,000 tested, about 15% had one in any assay. A number with no mark means an inactive call. Calls of active or inactive are those of the source. Cut-off read from the data, not from the text of the source: active = growth inhibition above about 70%; inactive = the rest.

Take `Cn1c(=O)c2c(nc(CCNC(=O)c3ccccc3)n2C)n(C)c1=O`: the growth inhibition in experiment [1] is -1.15%; in experiment [2], -7.75%; in experiment [3], 11.1%; in experiment [4], -27.4%; in experiment [5] it was 5.6%; in experiment [6], -17.1%.

Take `O=C1C=CC(=CC=C2C=CN(CCCCCCO)C=C2)C=C1`: the growth inhibition in experiment [1] is 18.4%; in experiment [2] it was 6.05%; in experiment [3] it was 26.2%; in experiment [4] it was 13.8%; in experiment [5], 8.65%; in experiment [6], 16.1%.

As to `O=C1c2ccccc2C(=O)N1CN1CCC(CCCC2CCN(CN3C(=O)c4ccccc4C3=O)CC2)CC1`, the growth inhibition in experiment [1] was -58.5%; in experiment [2], -34.2%; in experiment [3] it was -36.3%; in experiment [4] it was -11.1%; in experiment [5], -48.1%; in experiment [6] it was -44.8%.

Take `CC1/C(=N/O)CC(c2ccccc2)N(N=O)C1c1ccccc1` (stereo not drawn): the growth inhibition was 62.8% in experiment [1]; 46.2% in experiment [2]; 57.5% in experiment [3]; 18.8% in experiment [4]; 13.6% in experiment [5]; 46% in experiment [6].

Regarding `COC(=O)c1nc(NN)[nH]c(=O)c1C`, the growth inhibition in experiment [1] was -2.1%; in experiment [2], -21.1%; in experiment [3], -27.6%; in experiment [4], 3.35%; in experiment [5], -26.6%; in experiment [6], -15.1%.

Consider `N#CC12CC3(CCC1CCC1(C2)OCCO1)OCCO3` (stereo not drawn), for which the growth inhibition in experiment [1] was -13.8%; in experiment [2], 2.65%; in experiment [3], -3.9%; in experiment [4] it was -6.65%; in experiment [5] it was 4.3%; in experiment [6], -1%.

Turning to `O=C(O)CSc1n[nH]c(-c2ccccc2O)n1`, the growth inhibition is -1.1% in experiment [1]; 2.5% in experiment [2]; 17.8% in experiment [3]; 17.5% in experiment [4]; 9.6% in experiment [5]; 7.25% in experiment [6].

On to `CC1(C)OC(C(CCl)OS(C)(=O)=O)C(C(CCl)OS(C)(=O)=O)O1` (stereo not drawn), for which the growth inhibition was 4.2% in experiment [1]; -6.1% in experiment [2]; -5.7% in experiment [3]; 24.9% in experiment [4]; -3.5% in experiment [5]; 6.95% in experiment [6].

For `Nc1cc2c(cc1I)-c1ccccc1C2O` (stereo not drawn), the growth inhibition in experiment [1] was 1.65%; in experiment [2], 4.55%; in experiment [3], -12.8%; in experiment [4], -2.9%; in experiment [5] it was 11.2%; in experiment [6], -8.75%.

`c1ccc([P+](c2ccccc2)(c2ccccc2)C2c3ccccc3CCc3ccccc32)cc1`: the growth inhibition was 99.6% (active) in experiment [1]; 99.8% (active) in experiment [2]; 99.5% (active) in experiment [3]; 99.5% (active) in experiment [4]; 99.4% (active) in experiment [5]; 99.6% (active) in experiment [6].

With `CCOC(=N)c1cn(C2OC(CO)C(O)C2O)c2nc[nH]c(=O)c12` (stereo not drawn), the growth inhibition is 3.35% in experiment [1]; -5.25% in experiment [2]; 11.2% in experiment [3]; 23.4% in experiment [4]; 16.2% in experiment [5]; 0.4% in experiment [6].

`COc1ccc(Cl)cc1NC(=O)Nc1ccc(SC)cc1`: the growth inhibition in experiment [1] was 24.1%; in experiment [2] it was 50.6%; in experiment [3], 56.5%; in experiment [4], 20.8%; in experiment [5] it was 33%; in experiment [6], 35.5%.

With `COc1ccccc1-c1cc(=O)c2cc(C)c(C)c(C(=O)O)c2o1`, the growth inhibition was 7.05% in experiment [1]; 3.95% in experiment [2]; 18.6% in experiment [3]; 29.7% in experiment [4]; 7.35% in experiment [5]; 11.8% in experiment [6].

For `O=c1[nH]cnc2c(C3OC(CO)C(O)C3O)[nH]nc12` (stereo not drawn), the growth inhibition is -5.2% in experiment [1]; -34.7% in experiment [2]; -15.8% in experiment [3]; 3.3% in experiment [4]; -16.8% in experiment [5]; -0.45% in experiment [6].

With `O=c1[nH]c(=O)c2ncn(-c3ccc([N+](=O)[O-])cn3)c2[nH]1`, the growth inhibition in experiment [1] was 20.8%; in experiment [2], 7.3%; in experiment [3] it was 9.95%; in experiment [4] it was 5.4%; in experiment [5] it was 8.6%; in experiment [6] it was -27.6%.

Consider `CC(=O)OC(=O)C(=O)C(F)C(O)C(C)C` (stereo not drawn), for which the growth inhibition in experiment [1] was -16.6%; in experiment [2], -13.9%; in experiment [3], -14.2%; in experiment [4], -10.4%; in experiment [5], -13.4%; in experiment [6], 7.45%.

Turning to `Cc1nc2ccc(N)cc2oc1=O`, the growth inhibition was 6.55% in experiment [1]; 15.1% in experiment [2]; 15.2% in experiment [3]; -28.9% in experiment [4]; 0.8% in experiment [5]; 9.35% in experiment [6].

`O=C(O)C1C(c2ccccc2)CC(=O)N1c1ccc(Cl)cc1` (stereo not drawn): the growth inhibition in experiment [1] is 1.55%; in experiment [2] it was 8.25%; in experiment [3], 5.75%; in experiment [4], 1.1%; in experiment [5] it was 19.6%; in experiment [6], -7.6%.

As for `Nc1ccccc1C(=O)N/N=C/c1cccnc1`, the growth inhibition in experiment [1] is 11.1%; in experiment [2], -21.3%; in experiment [3], 17.7%; in experiment [4], 9.45%; in experiment [5], 13.2%; in experiment [6], -16.6%.

For the compound `Cc1nnc2sc(Cl)nn12`, the growth inhibition in experiment [1] is 26.9%; in experiment [2], 48.8%; in experiment [3], 48.1%; in experiment [4], 17.7%; in experiment [5], 12.9%; in experiment [6], 22.8%.

As to `NCCN.O=C([O-])CN1CCOCC1.[OH-].[Pt+4]`, the growth inhibition is 8.9% in experiment [1]; -5.25% in experiment [2]; -29.9% in experiment [3]; -17.9% in experiment [4]; -13.7% in experiment [5]; -19.9% in experiment [6].

As for `N#CCc1ccccc1S(=O)(=O)O`, the growth inhibition in experiment [1] is 13.3%; in experiment [2] it was -0.75%; in experiment [3], -3.45%; in experiment [4], -9.75%; in experiment [5], 5.05%; in experiment [6] it was 0.25%.

As for `CC(=O)NCCC(=O)NCCSC(C)=O`, the growth inhibition in experiment [1] is -15%; in experiment [2], -12%; in experiment [3], 18.9%; in experiment [4] it was 6.15%; in experiment [5] it was -3.35%; in experiment [6], 9.25%.

In the case of `CCOc1c(OC)ccc(/C(C)=N\O)c1OCC`, the growth inhibition was -2.2% in experiment [1]; 0.65% in experiment [2]; 4.8% in experiment [3]; -1.7% in experiment [4]; 11.3% in experiment [5]; 10.1% in experiment [6].

Take `O=C1C=CC(=O)c2c(Cl)ccc(O)c21`: the growth inhibition in experiment [1] was -16.9%; in experiment [2] it was -30.6%; in experiment [3], -20.4%; in experiment [4], 10.1%; in experiment [5], -20.2%; in experiment [6], -8.7%.

Regarding `CC(=O)CC(=O)N1C(C)CCCC1C` (stereo not drawn), the growth inhibition in experiment [1] was -12.3%; in experiment [2] it was -36.7%; in experiment [3], -7.55%; in experiment [4], -0.4%; in experiment [5] it was -18.1%; in experiment [6], -18.7%.

With `COc1ccc2cccc(C(=O)O)c2c1`, the growth inhibition in experiment [1] was 1.3%; in experiment [2] it was -10.3%; in experiment [3], -6.5%; in experiment [4], 3.35%; in experiment [5] it was -15.6%; in experiment [6] it was -21.6%.

`CCN(CC)CC(C)(C)C(=O)/C=C/c1ccc(OC)cc1`: the growth inhibition was -3.7% in experiment [1]; -8.2% in experiment [2]; 7.35% in experiment [3]; -5.5% in experiment [4]; 0.05% in experiment [5]; -7.3% in experiment [6].

On to `OCC1OC(n2cnc3c([Se]Cc4ccccn4)ncnc32)C(O)C1O` (stereo not drawn), for which the growth inhibition in experiment [1] is 40%; in experiment [2] it was -0.6%; in experiment [3], 32%; in experiment [4] it was -3.75%; in experiment [5], -3.4%; in experiment [6], 7.5%.

Consider `[Cl-].[Dy+3].[O-]/N=C(\c1ccccc1)c1ccccn1.[O-]/N=C(\c1ccccc1)c1ccccn1.[O-]/N=C(\c1ccccc1)c1ccccn1`, for which the growth inhibition in experiment [1] was 27.4%; in experiment [2], 13.3%; in experiment [3] it was 20.2%; in experiment [4], 12.2%; in experiment [5] it was 19.4%; in experiment [6] it was 25.1%.

For the compound `C=CC(C)(C)[C@@]12CC3C(=O)N[C@@H](Cc4ccccc4)C(=O)N3[C@@H]1N(C(C)=O)c1ccccc12` (stereo partly drawn), the growth inhibition in experiment [1] was 73.2% (active); in experiment [2], 12.2%; in experiment [3], 16.7%; in experiment [4] it was 50.5%; in experiment [5] it was 45.6%; in experiment [6], 53.1%.

For the compound `Cc1cccc(CBr)c1-c1c(C)cccc1CBr`, the growth inhibition is -19.2% in experiment [1]; 10.8% in experiment [2]; 10.1% in experiment [3]; -31.1% in experiment [4]; 27.6% in experiment [5]; -0.65% in experiment [6].

As for `O=Cc1ccc(N2CCCCC2)cc1`, the growth inhibition was 4.05% in experiment [1]; 7.95% in experiment [2]; -13.2% in experiment [3]; -24.2% in experiment [4]; -8.25% in experiment [5]; -4.45% in experiment [6].

Take `C/C(C#CC1=CCCCC1)=N\Nc1ccc([N+](=O)[O-])cc1[N+](=O)[O-]`: the growth inhibition in experiment [1] was -3.45%; in experiment [2], -24.4%; in experiment [3], -8.1%; in experiment [4], -4.3%; in experiment [5], -7.75%; in experiment [6] it was 1.1%.

Consider `O=C(O)C1CC=CCC1c1c2ccc(=O)cc-2oc2cc(O)ccc12` (stereo not drawn), for which the growth inhibition in experiment [1] was 48.5%; in experiment [2], 27.8%; in experiment [3] it was 15.8%; in experiment [4], -5.25%; in experiment [5], 32.9%; in experiment [6] it was 13.6%.

As for `C=C1CC[N+]2(CCCCCC)CCCC12` (stereo not drawn), the growth inhibition in experiment [1] was 2.5%; in experiment [2], 27.4%; in experiment [3], 11.3%; in experiment [4], -1.4%; in experiment [5] it was 25.4%; in experiment [6], 21.6%.

For `CCCCC1(CO)NC(=O)NC1=O` (stereo not drawn), the growth inhibition in experiment [1] is -4.5%; in experiment [2], -13.9%; in experiment [3], -8.7%; in experiment [4], 8.95%; in experiment [5], 2.75%; in experiment [6], -1.4%.

With `CCC(C)c1cnc(CC(C)C)c(=O)[nH]1` (stereo not drawn), the growth inhibition in experiment [1] is 8.9%; in experiment [2], -44.2%; in experiment [3], 17.2%; in experiment [4], 4.85%; in experiment [5], -9.6%; in experiment [6], 0.85%.
